Source: PubChem
Rows were chosen to be rich in hits. Some 27% of all compounds tested hit in one or more screens of this group.
CYP2C9 inh: human CYP2C9 inhibition. P11712. actives 20% (n = 96,000). inhibition, % at 5 µM. CYP2C9 Supersomes, luciferin-H conversion, luminescence;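 active = blocking of liver enzyme CYP2C9 beyond about 50% at 5 µM, limit read from the data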
CYP2C19 activ: cytochrome P450 2C19 (human) activation; activation factor at 5 µM; recombinant CYP2C19, luciferin-H EGE luminescence; stronger effect = higher value; 0 = fully inhibited enzyme, 1 = untreated enzyme; 96,000 tested, under 10 active; P33261;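 active = activation factor of at least 2 at 5 µM in the primary screen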;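 also: 0 = wells with 2.5 mM tranylcypromine and 1 = vehicle-only wells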
Target sequence (P33261 whole entry, looked up): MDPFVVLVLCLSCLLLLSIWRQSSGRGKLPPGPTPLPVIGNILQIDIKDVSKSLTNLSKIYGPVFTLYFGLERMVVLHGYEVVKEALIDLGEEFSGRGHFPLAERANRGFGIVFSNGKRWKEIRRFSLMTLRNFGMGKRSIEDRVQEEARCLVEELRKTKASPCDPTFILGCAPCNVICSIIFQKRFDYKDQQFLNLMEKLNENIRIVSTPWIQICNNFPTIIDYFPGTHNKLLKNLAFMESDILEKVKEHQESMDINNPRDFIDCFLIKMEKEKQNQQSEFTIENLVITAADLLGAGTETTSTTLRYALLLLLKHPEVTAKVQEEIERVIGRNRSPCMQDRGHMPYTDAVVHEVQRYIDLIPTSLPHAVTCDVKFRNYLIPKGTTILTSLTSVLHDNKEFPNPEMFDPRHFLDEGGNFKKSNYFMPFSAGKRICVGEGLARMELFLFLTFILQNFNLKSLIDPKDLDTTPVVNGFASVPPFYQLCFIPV
CYP2C9 activ: activators of human CYP2C9. P11712. recombinant CYP2C9, luciferin-H conversion, luminescence; stronger effect = higher value; factor 1 = untreated enzyme, 0 = blocked. activation factor at 5 µM. actives 1.4% (n = 96,000);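 active = activation factor of 2 or more for CYP2C9 at a 5 µM dose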;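 also: 0 = sulfaphenazole-blocked wells and 1 = vehicle-only wells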
CYP2C19 inhib: blocks human cytochrome P450 2C19; P33261; CYP2C19 Supersomes, luciferin-H EGE luminescence, 30 min; actives 21% (n = 96,000); inhibition, % at 5 µM;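 active = CYP2C19 inhibition above a set limit at 5 µM in the primary screen, cut at about 50% in these data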;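 also: plate controls were negative control wells for no effect and 2.5 mM tranylcypromine positive control for full effect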
PTK2B oligo ant: blocks oligomerization of human Pyk2 in cells | Q14289 | Q293 cells, Pyk2 FERM NanoBiT luminescence; stronger effect = lower value | z-score (the deposit names both 25 µM and 10 µM) | actives 0.83% (n = 99,000) | AID 1347419;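 active = Z-score of -3 or lower, scaled per plate to the spread of control and sample wells; inactive = z-score above -3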;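 also: negative z-score means lost luminescence so less FERM oligomerization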
Cav3 T inh: human Cav3.2 channel inhibition, primary screen; B-score at 10 µM; Cav3.2-expressing cells, Fluo-4 calcium fluorescence FDSS; stronger effect = lower value; AID 449739; actives 4% (n = 100,000); O95180;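 active = single-dose well whose peak fluorescence ratio is a statistical outlier from its plate by either plate-standardised score or position-corrected B-score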
Starred values were filed as active, the others as inactive; . = not tested or not shown.

SMILES	CYP2C9 inh	CYP2C19 activ	CYP2C9 activ	CYP2C19 inhib	PTK2B oligo ant	Cav3 T inh
COC(=O)c1sccc1NC(=O)CSc1ccc(Cl)cc1	16.9	0.9	0.8	5.8	-0.81	-2.01
O=C(Nc1c(C(=O)NCc2ccco2)cnn1-c1ccccc1)c1cccc(F)c1	87.4*	0.3	0.1	67.1*	0.33	-0.336
COc1ccc(-c2nnc(SCC(=O)c3cccs3)o2)cc1	35.2	0.8	0.6	18.5	2.58	-5.19*
c1ccc(N2CCN(Cc3cn4cccnc4n3)CC2)cc1	-14.0	0.7	1.1	32.7	.	-0.655
O=C(O)CCN1C(=O)/C(=C\c2ccc(-c3nc4ccccc4s3)o2)SC1=S	26.1	1	0.7	-3.5	-0.57	0.736
CC(C)NC(=O)c1onc(CSc2ccc(C(C)C)cc2)c1C(=O)O	90.7*	0.8	0.1	22.6	.	-1.24
O=C(Nc1ccc(Br)cc1F)c1sccc1-n1cccc1	-5.9	1.1	1.1	-13.8	-0.59	-0.456
CCCCNC(=O)c1onc(CSc2ccccc2F)c1C(=O)O	57.2*	1	0.4	-0.1	.	-0.0545
O=C(CSc1nnc(-c2ccc(O)cc2)n1Cc1ccco1)c1ccccc1	50.0*	0.6	0.5	38.5	-1.02	0.92
Clc1ccccc1-c1nnc2sc(-c3ccc4c(c3)OCO4)nn12	44.1	0.8	0.6	16.5	-0.44	-3.35
O=C(NNC1=C(C(=O)C(F)(F)F)CCC1)c1ccc(Br)cc1	69.2*	0.9	0.3	6.7	-0.15	-5.09*
Cn1c(=O)n(C)c2cc(NC(=O)CSc3nnc(-c4ccccc4O)n3-c3ccccc3)ccc21	24.8	0.9	0.8	6.5	1.21	0.0214
Cc1csc(NC(=O)C2CCN(C(=O)CSc3nnc(C)n3Cc3ccccc3)CC2)n1	43.0	0.6	0.6	35.6	-0.06	-0.451
Cc1cc(F)c(F)c(C(=O)N2CCN(C)CC2)c1Cl	-122.7	0.9	2.2*	8.8	0.49	1.19
Cc1noc(/C=C/N(C)C)c1S(=O)(=O)N1CCCC(C(=O)NC2CCCCC2)C1 (centres undefined)	44.0	0.9	0.6	10.1	.	1.02
O=C(NCc1ccccc1)NC(=O)c1ccncc1	82.0*	0	0.2	95.3*	1.05	-0.00202
Cc1cc([N+](=O)[O-])nn1CC(=O)NNC(=S)Nc1ccc(F)cc1	-8.5	1	1.1	0.5	-1.77	.
N/C(=N\OC(=O)c1ccc(Br)cc1)c1ccccc1	4.9	1	1	-2.8	-0.55	-0.254
O=C(c1cn(-c2ccccc2)nc1-c1cccs1)N1CCN(c2ccc(F)cc2)CC1	73.9*	0.2	0.3	83.9*	-0.52	.
COC(=O)CSc1n[nH]c(-c2ccncc2)n1	64.9*	0.4	0.4	61.2*	-1.04	-0.899
COCCCNS(=O)(=O)c1ccc(OC)c(Cl)c1Cl	-267.9	0.1	3.7*	88.0*	-0.39	1.37
CCCN1c2cccc3cccc(c23)S1(=O)=O	-336.3	0.1	4.4*	89.9*	-0.06	-2.06
CCOC(=O)c1[nH]c(C)c(CN(CCc2ccccc2)S(C)(=O)=O)c1C	55.7*	0.7	0.4	30.8	.	-0.37
CC(C)N=C(NC#N)SCc1ccc(F)cc1	62.6*	0.1	0.4	94.6*	1.23	0.753
Cc1onc(-c2ccccc2)c1C(=O)Nc1ccc2c(c1)OCCO2	23.8	0.7	0.8	30.2	0.8	-0.419
Cc1ccc(S(=O)(=O)N2CC3CCC2C3)cc1 (centres undefined)	-36.5	0.4	1.4	64.6*	0.71	0.0328
O=C(CCc1ccccc1)Nc1ccccc1C(=O)NCc1ccco1	.	.	.	.	-0.32	-0.833
Cc1c(C(=O)N2CCOCC2)sc(NC(=O)c2ccc3c(c2)OCO3)c1C#N	11.1	1.1	0.9	-7.5	2.55	0.217
Nc1ccc(C(=O)OCCCc2nc3ccccc3[nH]2)cc1	18.8	0.5	0.8	51.1*	-0.26	-0.255
N#Cc1nc(COc2ccc(Cl)cc2Cl)oc1N1CCOCC1	43.9	0.3	0.6	70.5*	-1.23	-0.173
